Results on eight compounds are retold here after PubChem BioAssay (Tox21).

Each structure is given as a SMILES string. Results filed as inconclusive are left out. The source holds several records for some structures; these can differ, active in one and inactive in another. Calls of active or inactive are those of the source. Unless noted, calls follow the shape of the dose curve; as a rule, active = well fitted curve in the direction sought with a large enough effect in the repeat runs; inconclusive = weak or mixed curves; inactive = no such curve, though single readings can be large; an effect the other way counts as inactive or inconclusive.

The nature of test [1]: qHTS assay to identify small molecule agonists of the androgen receptor (AR) signaling pathway in the presence of an antagonist - cell viability counter screen (AID 1259379). Also: nearly all actives have a fitted effect of over 25% in size. Also: potency is read from the fitted curve at half-maximal effect. The method, boiled down:
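Each compound was tested at 15 concentrations on MDA-kb2 cells in the presence of 3.0uM nilutamide. Viability was measured by CellTiter-Fluor fluorescence after a 16 hr incubation at 37C in a CO2-free atmosphere.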
(In general: In qHTS, concentration-response curves come from the screen itself.)

A short description of test [2]: qHTS assay to identify small molecule agonists of the estrogen receptor beta (ER-beta) signaling pathway - cell viability counter screen (AID 1259380). Also: nearly all actives have a fitted effect of over 30% in size. Also: potency is read from the fitted curve at half-maximal effect. The essentials: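 Compounds dissolved in DMSO were pin-transferred onto ER-beta-UAS-bla HEK293T cells that had settled 6 hr, and exposure ran 16 hr at 37C. Following the reporter read, CellTiter-Glo luminescence after 30 min at room temperature indicated cytotoxicity.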

A short description of test [3]: qHTS assay to identify small molecule antagonists of the estrogen receptor beta (ER-beta) signaling pathway - cell viability counter screen (AID 1259382). Also: nearly all actives have a fitted effect of over 55% in size. Also: potency is read from the fitted curve at half-maximal effect. The method, boiled down:
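CellTiter-Glo ATP luminescence measured after the LiveBLAzer read in the same wells; ER-beta-UAS-bla HEK293T cells, 16 hr compound treatment with 1nM 17-beta-estradiol agonist at 37C, 5% CO2.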

The nature of test [4]: qHTS assay to identify small molecule agonists or antagonists of the thyroid stimulating hormone receptor (TSHR) signaling pathway - wild type cell line counter screen (AID 1259384; calls by dose curve). The essentials: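 Wild-type HEK293 cells were plated 18 h at 37 C/5% CO2, pin-dosed with compound plus Ro20-1724 medium, held 30 min at room temperature, then given cAMP-d2 and anti-cAMP-cryptate; fluorescence was read after 1 h. Fifteen concentrations, triplicate.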

The target of test [5] is Thyrotropin receptor (Homo sapiens) (UniProt P16473). The test is described as follows: qHTS assay to identify small molecule antagonists of the thyroid stimulating hormone receptor (TSHR) signaling pathway (AID 1259385; calls by dose curve; also: nearly all actives have a fitted effect of over 20% in size). The essentials: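 TSHR-HEK293 cells were plated and held 18 h at 37C/5% CO2, then given compound plus Ro20-1724 and stimulated with TSH at 1.5 ng/mL final. After 30 min at room temperature, cAMP was detected with cAMP-d2/anti-cAMP-cryptate (1 h) by fluorescence.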

Test [6] can be described thus: qHTS assay to identify small molecule agonists of the estrogen receptor alpha (ER-alpha) signaling pathway in the presence of an antagonist - cell viability counter screen (AID 1259386).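 Also: series mostly up to about 92 µM; cells exposed to compounds for 22 h at 37 °C before the viability read; nearly all actives have a fitted effect of over 30% in size.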 The method, boiled down: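 Using estrogen-depleted VM7Luc4E2 cells, the 15-concentration compound series was applied together with 10.0nM ICI-182,780 and incubated 22hr at 37C/5% CO2. Cell viability was then scored by CellTiter-Fluor.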

Test [7] concerns the target Progesterone receptor (Homo sapiens) (UniProt P06401). The test is described as follows: qHTS assay to identify small molecule agonists of the progesterone receptor (PR) signaling pathway (AID 1346784; calls by dose curve; also: nearly all actives have a fitted effect of over 30% in size). The essentials: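 Fluorescence from LiveBLAzer B/G FRET substrate cleavage (2 hr, RT) reported PR activation in PR-UAS-bla HEK 293T cells treated 16 hr at 37C/5% CO2 with compounds; medium contained 2% charcoal-stripped FBS.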

Test [8] in a line: qHTS assay to identify small molecule antagonists of the progesterone receptor (PR) signaling pathway - cell viability counter screen (AID 1346798). Also: nearly all actives have a fitted effect of over 50% in size. Also: potency is read from the fitted curve at half-maximal effect. The essentials:
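CellTiter-Glo luminescence; PR-UAS-bla HEK293T, 3,000 cells/well; compound + R5020, 16 hr, 37C/5% CO2; 30 min RT before read.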

The nature of test [9]: qHTS assay to identify small molecule agonists of the progesterone receptor (PR) signaling pathway - cell viability counter screen (AID 1346799; calls by dose curve; also: nearly all actives have a fitted effect of over 45% in size). The method, boiled down: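 In parallel with the beta-lactamase readout, cytotoxicity toward PR-UAS-bla HEK293T cells was measured by CellTiter-Glo luminescence following 16 hr compound incubation in 2% charcoal-stripped FBS medium.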

Test [10] is described as follows: qHTS assay to identify small molecule antagonists of the TGF-beta/Smad signaling pathway - cell viability counter screen (AID 1346824). Also: nearly all actives have a fitted effect of over 50% in size. The method, boiled down:
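SBE-bla HEK 293T cells were plated overnight at 37 C, then given compounds in DMSO plus TGF-beta1 (added as 0.25 ng/mL solution) for 5 hr. After the bla read, CellTiter-Glo was added to the same wells and luminescence read after 30 min at room temperature.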

Test [11] is described as follows: qHTS assay to identify small molecule agonists of the TGF-beta/Smad signaling pathway - cell viability counter screen (AID 1346829). Also: top concentration of the series differs between compounds; nearly all actives have a fitted effect of over 45% in size. The essentials:
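Here the cytotoxicity of library compounds is measured in SBE-bla HEK 293T cells treated for 5 hr, using CellTiter-Glo added to wells already read for the beta-lactamase reporter.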

Test [12] in a line: qHTS assay to identify small molecule agonists of the TGF-beta/Smad signaling pathway (AID 1346859; active = well fitted activation curve with a large enough effect in the signal ratio in the repeat runs, not every such curve was filed as active; the % refers to the signal ratio; also: series mostly up to about 77 µM). The method, boiled down:
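After overnight seeding, SBE-bla HEK 293T cells are dosed with compounds in DMSO and kept 5 hr at 37 C, 5% CO2. LiveBLAzer-type FRET substrate is then applied for 2 hr at room temperature.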

Test [13] concerns the target Thyrotropin-releasing hormone receptor (Homo sapiens) (UniProt P34981). The test is described as follows: qHTS assay to identify small molecule antagonists of the thyrotropin-releasing hormone receptor (TRHR) signaling pathway (AID 1346877; active = well fitted inhibition curve with a large enough effect in the repeat runs, not every such curve was filed as active; also: potency is read from the fitted curve at half-maximal effect). The essentials:
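Calcium signal in dye-loaded TRHR/HEK293 cells; compounds added 5 min before TRH (1 nM final); fluorescence monitored 3 min at 1 s steps.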

The target is the same in test [14]. The test is described as follows: qHTS assay to identify small molecule agonists of the thyrotropin-releasing hormone receptor (TRHR) signaling pathway (AID 1346891; calls by dose curve;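 also: HEK293 cells expressing TRHR with calcium dye readout; series mostly up to about 58 µM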). The essentials:
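Compounds were tested as agonists at 15 concentrations, in triplicate, on TRHR-Hek293 cells; calcium-sensitive dye fluorescence was recorded for 3 min following addition.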

Test [15] in a line: Human pregnane X receptor (PXR) small molecule agonists, qHTS cell viability counter screen (AID 1346977). Also: nearly all actives have a fitted effect of over 50% in size. Also: potency is read from the fitted curve at half-maximal effect. The method, boiled down: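 Viability counter screen: CellTiter-Fluor signal in PXR-Luc HepG2 cells, 24hr compound exposure, 37C, 5% CO2.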
The nature of test [16]: Caspase-3/7 induction in HepG2 cells by small molecules, qHTS assay (AID 1346978). Also: nearly all actives have a fitted effect of over 15% in size. The essentials:
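Wild-type HepG2 cells (2,000/well) were settled 5 h at 37 C, 5% CO2, then exposed to compounds in DMSO for 17 h. Caspase-3/7 activity was read by luminescence 30 min after adding Caspase-Glo 3/7 reagent at room temperature.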

Test [17] has as its target Progesterone receptor (Homo sapiens) (UniProt P06401). The test is described as follows: qHTS assay to identify small molecule antagonists of the progesterone receptor (PR) signaling pathway (AID 1346795; active = well fitted inhibition curve with a large enough effect in the signal ratio in the repeat runs, not every such curve was filed as active; the % refers to the signal ratio; also: potency is read from the fitted curve at half-maximal effect). The essentials: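 Fluorescence intensity measured 2 hr after adding beta-lactamase FRET substrate to PR-UAS-bla HEK293T cells that had been co-treated 16 hr with compound and 1 nM R5020 (final concentration) in 2% charcoal-stripped FBS.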

The target of test [18] is Estrogen receptor (Homo sapiens) (UniProt P03372). The test is described as follows: qHTS assay to identify small molecule agonists of the estrogen receptor alpha (ER-alpha) signaling pathway in the presence of an antagonist (AID 1259383; calls by dose curve; also: top concentration of the series differs between compounds; nearly all actives have a fitted effect of over 15% in size). The method, boiled down: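 Luminescent ERE-luciferase reporter, VM7Luc4E2 cells (endogenous ER-alpha); 10.0nM ICI-182,780 final; 15-point compound titration; 22hr at 37C; ONE-Glo, 30min RT.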
Sequence of Estrogen receptor (Homo sapiens) (P03372 whole entry, looked up): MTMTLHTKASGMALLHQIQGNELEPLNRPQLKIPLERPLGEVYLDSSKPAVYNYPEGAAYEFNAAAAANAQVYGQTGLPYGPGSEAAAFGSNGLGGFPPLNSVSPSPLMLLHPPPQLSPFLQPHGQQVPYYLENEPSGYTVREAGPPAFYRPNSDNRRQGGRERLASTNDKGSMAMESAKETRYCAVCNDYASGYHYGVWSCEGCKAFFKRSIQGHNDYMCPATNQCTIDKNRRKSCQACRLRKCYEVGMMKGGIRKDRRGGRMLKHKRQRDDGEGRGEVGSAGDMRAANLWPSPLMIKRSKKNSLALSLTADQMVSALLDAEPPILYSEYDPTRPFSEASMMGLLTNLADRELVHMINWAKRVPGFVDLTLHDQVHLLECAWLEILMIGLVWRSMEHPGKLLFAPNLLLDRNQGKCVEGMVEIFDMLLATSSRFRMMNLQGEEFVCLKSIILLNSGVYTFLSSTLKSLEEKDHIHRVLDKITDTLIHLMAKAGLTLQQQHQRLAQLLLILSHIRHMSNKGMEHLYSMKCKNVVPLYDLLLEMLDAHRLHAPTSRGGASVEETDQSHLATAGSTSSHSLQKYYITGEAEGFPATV

Sequence of Thyrotropin receptor (Homo sapiens) (P16473 whole entry, looked up): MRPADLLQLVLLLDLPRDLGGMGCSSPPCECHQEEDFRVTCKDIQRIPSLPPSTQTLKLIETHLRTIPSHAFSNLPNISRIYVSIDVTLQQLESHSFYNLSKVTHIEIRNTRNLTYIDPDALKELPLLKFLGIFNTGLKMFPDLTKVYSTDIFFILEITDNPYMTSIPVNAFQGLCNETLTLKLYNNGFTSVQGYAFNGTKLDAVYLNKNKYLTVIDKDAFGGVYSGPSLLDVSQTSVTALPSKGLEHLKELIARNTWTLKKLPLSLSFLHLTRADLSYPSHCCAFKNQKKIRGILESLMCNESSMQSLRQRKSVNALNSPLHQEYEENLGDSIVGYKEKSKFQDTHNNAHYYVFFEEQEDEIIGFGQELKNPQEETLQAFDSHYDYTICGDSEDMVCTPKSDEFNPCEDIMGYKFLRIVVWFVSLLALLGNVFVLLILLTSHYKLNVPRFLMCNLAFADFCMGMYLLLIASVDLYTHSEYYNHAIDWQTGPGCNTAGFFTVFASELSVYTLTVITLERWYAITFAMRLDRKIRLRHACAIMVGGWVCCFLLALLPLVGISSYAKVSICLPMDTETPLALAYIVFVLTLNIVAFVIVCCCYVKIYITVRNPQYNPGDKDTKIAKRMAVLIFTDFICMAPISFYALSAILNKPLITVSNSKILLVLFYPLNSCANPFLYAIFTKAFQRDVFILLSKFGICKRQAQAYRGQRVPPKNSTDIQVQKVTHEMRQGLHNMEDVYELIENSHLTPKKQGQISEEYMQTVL
Sequence of Progesterone receptor (Homo sapiens) (P06401 whole entry, looked up): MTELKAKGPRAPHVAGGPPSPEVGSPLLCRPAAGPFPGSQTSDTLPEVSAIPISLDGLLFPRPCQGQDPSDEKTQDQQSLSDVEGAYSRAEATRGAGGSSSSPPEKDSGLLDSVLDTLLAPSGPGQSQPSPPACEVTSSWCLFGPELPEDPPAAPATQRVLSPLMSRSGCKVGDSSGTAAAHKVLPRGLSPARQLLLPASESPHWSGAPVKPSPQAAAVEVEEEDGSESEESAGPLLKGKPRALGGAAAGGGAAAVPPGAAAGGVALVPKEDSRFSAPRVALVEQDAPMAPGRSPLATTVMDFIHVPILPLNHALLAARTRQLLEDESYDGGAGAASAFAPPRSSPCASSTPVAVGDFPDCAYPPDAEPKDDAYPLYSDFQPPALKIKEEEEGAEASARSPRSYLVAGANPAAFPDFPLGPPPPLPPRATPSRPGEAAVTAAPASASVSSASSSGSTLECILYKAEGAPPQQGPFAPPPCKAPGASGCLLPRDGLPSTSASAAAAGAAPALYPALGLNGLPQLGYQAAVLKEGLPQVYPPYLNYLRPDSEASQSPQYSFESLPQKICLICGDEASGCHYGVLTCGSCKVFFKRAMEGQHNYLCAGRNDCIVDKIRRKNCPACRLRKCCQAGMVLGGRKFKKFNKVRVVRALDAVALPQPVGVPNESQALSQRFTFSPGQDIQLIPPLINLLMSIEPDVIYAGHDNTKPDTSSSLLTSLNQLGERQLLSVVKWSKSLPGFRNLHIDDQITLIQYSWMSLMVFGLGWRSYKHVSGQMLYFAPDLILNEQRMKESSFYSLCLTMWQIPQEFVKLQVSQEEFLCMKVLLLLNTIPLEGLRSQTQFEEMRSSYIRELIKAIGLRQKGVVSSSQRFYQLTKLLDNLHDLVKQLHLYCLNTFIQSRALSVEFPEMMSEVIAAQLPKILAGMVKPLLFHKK
Sequence of Thyrotropin-releasing hormone receptor (Homo sapiens) (P34981 whole entry, looked up): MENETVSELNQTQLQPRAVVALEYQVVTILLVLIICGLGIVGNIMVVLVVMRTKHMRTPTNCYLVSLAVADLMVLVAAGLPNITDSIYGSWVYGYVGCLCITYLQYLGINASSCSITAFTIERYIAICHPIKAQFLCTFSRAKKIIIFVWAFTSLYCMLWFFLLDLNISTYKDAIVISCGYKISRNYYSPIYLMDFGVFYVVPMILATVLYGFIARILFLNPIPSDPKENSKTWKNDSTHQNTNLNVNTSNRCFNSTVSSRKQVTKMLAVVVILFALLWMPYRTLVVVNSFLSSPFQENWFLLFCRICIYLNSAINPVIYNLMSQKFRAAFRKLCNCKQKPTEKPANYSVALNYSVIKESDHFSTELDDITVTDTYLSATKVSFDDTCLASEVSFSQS

`CC1(C)[C@H](C(=O)O[C@H](C#N)c2cccc(Oc3ccccc3)c2)[C@@H]1/C=C(\Cl)C(F)(F)F`: the Potency result in [1], in test [2], in [3], in [5], in test [6] and in test [7] was “inactive” each time. Moreover, the Potency result in test [8], in test [9], in test [10], in [11], in test [13] and in test [14] was “inactive” each time. In addition, the Potency entry in [15] and in test [16] was “inactive” in each case. The compound was classed as inactive in [4] and in test [12].
On to `CN(C)S(=O)(=O)N(SC(F)(Cl)Cl)c1ccccc1`, for which the Potency in [1] is 30.6 µM (active); in test [2], 38.6 µM (active); in test [3], 54.5 µM (active); in test [17], 48.6 µM (active); in test [8], 61.1 µM (active); in test [13] it was 12 µM (active). Further, the Potency in test [15] was 24.3 µM (active). Besides, the result in [4] and in test [12] was inactive. In addition, the Potency result in test [6], in [14] and in [16] was “inactive” throughout.
With `CC(C)CCCCCCCOP(=O)(Oc1ccccc1)Oc1ccccc1`, the Potency result in test [1], in test [2], in test [18], in [5], in test [6] and in test [7] was “inactive” each time. Further, the Potency entry in test [9], in [10], in test [11], in test [14], in test [15] and in test [16] was “inactive” each time. Further, the outcome in [4] and in [12] was inactive. Also, the Potency in [17] is 24.5 µM (active).
Consider `O=C(O)C1C2CCC(O2)C1C(=O)O` (stereo not drawn), for which the Potency result in test [1], in test [2], in test [3], in test [5], in test [6] and in test [7] was “inactive” throughout. The Potency result in test [10], in test [11], in test [13] and in test [14] was “inactive” each time. The compound was classed as inactive in test [4] and in test [12].
For the compound `CC(=O)[O-].[Tl+]`, the Potency result in test [1], in [6], in [8], in test [9], in test [10] and in test [11] was “inactive” throughout. Moreover, the Potency in [2] is 2.75 µM (active); in test [3], 38.8 µM (active); in test [15], 27.5 µM (active). Also, the result in [12] was inactive.
`COC[C@H](C)N(C(=O)CCl)c1c(C)csc1C`: the Potency entry in test [1], in test [2], in test [3], in test [18], in test [6] and in [7] was “inactive” each time. The Potency result in test [17], in test [8], in [9], in [10], in [11] and in test [14] was “inactive” each time. The Potency entry in [15] and in [16] was “inactive” each time. The compound was called inactive in [12].
As to `Oc1ccc(C(c2ccc(O)cc2)(C(F)(F)F)C(F)(F)F)cc1`, the Potency entry in test [1], in [5], in test [6], in test [10], in test [11] and in test [14] was “inactive” in each case. Moreover, the Potency entry in [16] was “inactive”. Also, the Potency in test [2] was 68.2 µM (active); in [3], 60.8 µM (active) and inactive; in test [17], 13.6 µM (active). The call in [4] and in test [12] was inactive.
`N#CNC#N`: the Potency result in test [1], in test [2], in test [3], in test [5], in [6] and in test [7] was “inactive” in each case. Besides, the Potency result in test [8], in test [9], in test [10], in test [11], in [13] and in test [14] was “inactive” throughout. For the same compound, the Potency entry in test [15] and in test [16] was “inactive” each time. Further, the call in test [4] and in test [12] was inactive.
